# Shown are actives, neighbours in structure and some others; about 1.2% of the full set was active somewhere.
# RGS4-Gao reg = modulators of RGS4 binding to Galphao, primary screen, biochemical, multiplexed bead flow cytometry; Guanine nucleotide-binding protein G(o) subunit alpha (Homo sapiens), P09471; actives lie on both sides; AID 1415, 2008; binding response (% of control), % at 10 µM; actives 0.33% (n = 220,000); in the data active = binding response below about 49% or above about 150%; inactive = in between;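 also: fluorescent Galphao activated with aluminum fluoride binding bead-coupled RGS4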
# RGS7-Gao = RGS7-Galphao binding modulators, primary screen, biochemical, multiplexed bead flow cytometry; binding response (% of control), % at 10 µM; Guanine nucleotide-binding protein G(o) subunit alpha (Homo sapiens), P09471; actives lie on both sides; actives 0.35% (n = 220,000); AID 1439, 2008; in the data active = binding response below about 49% or above about 150%; inconclusive = no clear call, values can overlap the other calls; inactive = in between;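 also: fluorescent Galphao held in activated GDP-AlF4 state binding bead-coupled RGS7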
# GSH fluor = compound fluorescence on glutathione beads, profiling panel, artefact control, biophysical, 488/530 nm, flow cytometry; GSH beads flow cytometry, compound fluorescence 488/530 nm; stronger effect = higher value; fluorescence (KMESF) at 10 µM; actives 0.25% (n = 190,000); in the data active = fluorescence above about 89;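 also: glutathione beads carrying GST-tagged Bcl family fusion proteins plus one bare bead set; values are compound well signal with DMSO vehicle wells as background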
# RGS16-Gao HTS = modulators of RGS16 binding to Galphao, primary screen, biochemical, human proteins, multiplexed bead flow cytometry | Regulator of G-protein signaling 16 (Homo sapiens) + Guanine nucleotide-binding protein … | bead-based flow cytometry RGS16-Galphao binding, fluorescence; actives lie on both sides | binding response (% of control), % at 10 µM | actives 0.38% (n = 220,000);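 also: Galphao activated by GDP with aluminum fluoride before binding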
# Target sequence (O15492 whole entry, looked up): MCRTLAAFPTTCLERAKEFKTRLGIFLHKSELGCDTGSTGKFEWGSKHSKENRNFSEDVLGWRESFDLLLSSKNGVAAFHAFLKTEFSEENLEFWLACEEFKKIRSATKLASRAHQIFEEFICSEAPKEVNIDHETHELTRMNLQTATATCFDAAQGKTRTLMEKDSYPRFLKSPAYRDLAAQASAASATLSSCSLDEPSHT
# Target sequence (P09471 whole entry, looked up): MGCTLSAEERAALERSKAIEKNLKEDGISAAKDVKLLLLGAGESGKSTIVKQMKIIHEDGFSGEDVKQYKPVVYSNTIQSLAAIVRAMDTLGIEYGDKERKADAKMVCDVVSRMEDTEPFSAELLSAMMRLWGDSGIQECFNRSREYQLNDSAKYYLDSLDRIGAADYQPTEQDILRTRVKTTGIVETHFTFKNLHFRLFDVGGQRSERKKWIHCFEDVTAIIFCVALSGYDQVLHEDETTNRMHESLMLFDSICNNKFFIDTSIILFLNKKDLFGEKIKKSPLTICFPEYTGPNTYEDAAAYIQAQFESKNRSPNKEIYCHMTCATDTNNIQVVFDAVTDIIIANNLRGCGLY
# RGS8-Gao reg = RGS8-Galphao binding modulators, primary screen, biochemical, multiplexed bead flow cytometry; response (percent of control binding), % at 10 µM; AID 1423, 2008; actives lie on both sides; Guanine nucleotide-binding protein G(o) subunit alpha (Homo sapiens), P09471; actives 0.34% (n = 220,000); in the data active = response below about 60% or above about 140%; inactive = in between;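 also: Galphao activated as the GDP aluminium fluoride complex binding bead-coupled RGS8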
# Avidin fluor = green autofluorescence of compounds with avidin beads – biophysical, 488/530 nm, flow cytometry, artefact control, profiling panel; compound fluorescence 488/530 nm; stronger effect = higher value; actives 0.38% (n = 220,000); fluorescence (KMESF) at 10 µM; in the data active = fluorescence above about 47
# RGS-Gao = modulators of RGS–Galpha-o binding, primary screen, biochemical, multiplexed beads, flow cytometry, RGS4/7/8/16/19. shares compounds with RGS16-Gao HTS. multiplexed bead flow cytometry. RGS4–Galpha-o binding response, % at 10 µM. actives 99% (n = 1,600). AID 1504, 2009;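 also: fluorescently labeled Galpha-o bound to GDP with aluminium fluoride binding biotinylated RGS beads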
# Biotin-avidin = disruption of biotin probe capture by avidin, counter-screen for RGS protein interaction modulators, biochemical, flow cytometry, bead-based. shares compounds with RGS16-Gao HTS. streptavidin beads, fluorescein-biotin binding. inhibition, % at 10 µM. 1,700 tested, under 10 active;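 active = inhibition above 50%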;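 also: median green fluorescence of gated singlet beads compared with DMSO control wells; 0% = DMSO wells and 100% = complete loss of bead fluorescence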
# RGS8-Gao single = RGS8-Galphao binding modulators, confirmation, biochemical, multiplexed bead flow cytometry, single concentration. shares compounds with RGS16-Gao HTS. bead-based flow cytometry RGS8-Galphao binding, fluorescence; actives lie on both sides. binding response (% of control), % at 10 µM. actives 3% (n = 1,700). AID 1836, 2009; in the data active = binding response below about 72% or above about 130%; inactive = in between;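 also: Galphao activated as GDP AlF4 complex before binding bead RGS8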
# RGS7-Gao confirm = RGS7-Galphao binding modulators, confirmation, biochemical, multiplexed bead flow cytometry, single concentration; shares compounds with RGS16-Gao HTS; bead-based flow cytometry RGS7-Galphao binding; actives lie on both sides; response (percent of control binding), % at 10 µM; actives 7.8% (n = 1,700); AID 1837, 2009; in the data active = response below about 75% or above about 130%; inactive = in between;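 also: fluorescent Galphao activated with GDP and aluminum fluoride binding bead-coupled RGS7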
# RGS16-Gao conf = modulators of RGS16-Galphao protein binding, confirmation, biochemical, single concentration, multiplexed bead flow cytometry | bead-based flow cytometry; actives lie on both sides | response (% of control binding), % at 10 µM | actives 4% (n = 1,700) | shares compounds with RGS16-Gao HTS | AID 1838, 2009; in the data active = response below about 74% or above about 130%; inactive = in between;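 also: Galphao activated as the GDP aluminium fluoride complex binding bead-coupled RGS16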
# RGS4-Gao single = modulators of RGS4-Galphao protein binding, confirmation, biochemical, single concentration, multiplexed bead flow cytometry; shares compounds with RGS16-Gao HTS; actives lie on both sides; binding response (% of control), % at 10 µM; actives 4% (n = 1,700); in the data active = binding response below about 74% or above about 130%; inactive = in between
# RGS19-Gao single = regulators of RGS19-Galphao binding, confirmation, biochemical, single point, multiplexed bead flow cytometry; response (percent of control binding), % at 10 µM; shares compounds with RGS16-Gao HTS; actives 5% (n = 1,700); bead-based flow cytometry RGS19-Galphao binding; actives lie on both sides; in the data active = response below about 50% or above about 160%; inactive = in between;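 also: 100% = no compound control and 0% = blank background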
# Active calls of the source: *; ? = inconclusive; · = no result shown; [ ] = remark or other dose. Unless noted, no rule for the calls is given here.
SMILES,RGS4-Gao reg,RGS7-Gao,GSH fluor,RGS16-Gao HTS,RGS8-Gao reg,Avidin fluor,Biotin-avidin,RGS8-Gao single,RGS7-Gao confirm,RGS16-Gao conf,RGS4-Gao single,RGS19-Gao single,others
CC(C)NC(=O)c1ccc(C2SCC(=O)N2Cc2ccccc2)cc1 (configuration not stated),266.7*[activator],254.3*[activator],21,346.4*[activator],89.9,185*,-0.7,87.7,75.3*,84.2,82.4,71.1,
C#CCn1c(S(=O)(=O)Cc2ccc(F)cc2)nc(-c2ccccc2)c1-c1ccccc1,97.1,94.8,35,93.3,98.5,11,·,·,·,·,·,·,
O=C(CC1SC(=Nc2ccc(OC(F)F)cc2)N(CCC2=CCCCC2)C1=O)Nc1ccccc1F (configuration not stated),89.1,88.5,3,24.8*,77.4,7,-0.4,104.5,99.5,108.4,102.9,103.7,RGS-Gao=89.1*
Cc1cc(=O)oc2c(CN3CC(C)OC(C)C3)c(O)c(Cl)cc12 (configuration not stated),97.5,94.5,21,99.5,100.0,5,·,·,·,·,·,·,
CN(Cc1ccc(F)cc1)C(=O)c1ccc2c(c1)NC(=O)CS2,116.3,170.6*[activator],24,104.5,98.6,65*,2.0,100.3,96.7,98.2,99.3,94.2,RGS-Gao=116.3*
COc1ccccc1NC(=O)CN(c1ccc([N+](=O)[O-])cc1)S(=O)(=O)c1ccccc1,112.9,78.8,15,184.9*[activator],84.9,6,-1.7,99.5,98.0,102.0,100.5,101.6,RGS-Gao=112.9*
CCOc1ccccc1NC(=O)Nc1ccc(Br)cn1,100.2,100.0,24,100.7,101.3,11,·,·,·,·,·,·,
CCN(Cc1ccncc1)Cc1nc(Cc2ccccc2Cl)no1,96.6,94.3,12,96.8,97.9,6,·,·,·,·,·,·,
CC(=O)N(C1=C(Cl)C(=O)c2ccccc2C1=O)C1CCCCC1,87.0,?,·,3.0*,53.7*,2,·,·,·,·,·,·,RGS-Gao=87.0*
O=C(/C(C=Nc1cccc(C(F)(F)F)c1)=C(/O)c1ccco1)C(F)(F)F,86.6,81.3,6,2.5*,64.5,6,2.1,104.8,111.7,110.9,108.9,108.1,RGS-Gao=86.6*
Cn1c(=O)c(Oc2ccc(Cl)cc2)c(O)c2ccccc21,102.7,102.3,10,114.6,105.9,3,·,·,·,·,·,·,
Cc1ccc(NC(=O)c2ccc3c(c2)C(=O)N(CC2CCCO2)C3=O)cc1C (configuration not stated),100.1,102.8,9,109.0,103.2,7,·,·,·,·,·,·,

# Bioassay records from PubChem.
